Here are results for 6 compounds from PubChem BioAssay.

For part of these data: Potency and affinity values are given separately. Active and inactive are the calls of the source.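 Rule for the calls, unless noted: active = calcium signal cut by more than 3 SD below the full-agonist control yet still positive, in both repeats and the earlier primary screen; inactive = the rest.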

Assay [1] concerns TRPC4 beta (transient receptor potential cation channel C4), mouse. As to the kind of experiment: activators of mouse TRPC4 channel, confirmation, cell-based, Fluo4 calcium, HEK293 TRPC4beta/mu-opioid, duplicates, 10 µM (AID 2426;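 active = fluorescence ratio normalized to control raised more than 50% in primary screen plus both repeat runs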;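 note: percent rise of integrated ratio over buffer wells lacking compound which define 0%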). Conditions: Fluo4 calcium fluorescence, at 10 µM; stronger effect = higher value.
Assay [2] relates to transient receptor potential cation channel C4 beta (TRPC4), mouse. The assay can be described thus: activators of mouse TRPC4 channel, confirmation, cell-based, second round, Fluo4, HEK293 TRPC4beta/mu-opioid, 1 µM (AID 2461;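 active = primary screen active and over 50% activation in each of two duplicate runs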;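 for activation: 0% = wells without test compound as baseline of integrated fluorescence ratio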). Conditions: Fluo4 calcium fluorescence, at 1 µM; stronger effect = higher value.
Assay [3] has as its system TRPC4 (transient receptor potential cation channel C4 beta), mouse. As to the kind of experiment: positive allosteric modulators of mouse TRPC4, confirmation, cell-based, second round, Fluo-4, HEK293 TRPC4beta/mu-opioid, 1 µM (AID 2554;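 active = primary screen hit whose fluorescence ratio, in both repeats, exceeds the weak agonist control mean by 3 SD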). Conditions: DAMGO EC20, Fluo-4 calcium flux, at 1 µM; stronger effect = higher value. (In general: Calcium flux is commonly read through the fluorescence of an indicator in the cells.)

Assay [4] has as its system TRPC4 beta (transient receptor potential cation channel C4), mouse. As to the kind of experiment: positive allosteric modulators of mouse TRPC4, confirmation, cell-based, Fluo-4, HEK293 TRPC4beta/mu-opioid (AID 2555;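 active = primary screen hit whose calcium fluorescence ratio, in both repeats, exceeds the weak agonist control mean by 3 SD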). Conditions: DAMGO EC20, Fluo-4 calcium flux, at 10 µM; stronger effect = higher value.
In assay [5] the target is Short transient receptor potential channel 4 (Mus musculus) (UniProt Q9QUQ5). The assay can be described thus: inhibitors of mouse TRPC4 channel, confirmation, cell-based, Fluo4, HEK293 TRPC4beta/mu-opioid (AID 2636). Conditions: DAMGO, Fluo4 calcium flux, at 10 µM; stronger effect = higher value.
Assay [6] shares this target. As to the kind of experiment: inhibitors of mouse TRPC4 channel, confirmation, cell-based, second round, Fluo4, HEK293 TRPC4beta/mu-opioid, 1 µM (AID 2637;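 active = calcium signal ratio cut to more than 3 SD under the fully stimulated control mean yet still positive, in both repeats and the primary screen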). Conditions: Fluo4 calcium flux, DAMGO, at 1 µM; stronger effect = higher value.
The target is the same in assay [7]. As to the kind of experiment: TRPC4 positive allosteric modulators, dose response, cell-based, HEK293 TRPC4/mu-opioid, Fluo-4 calcium, EC20 DAMGO (AID 434941;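 active = earlier screen potentiator hit that boosts the TRPC4 ion channel at some dose, with a dose response; inactive = no potentiation, no dose response, or not a prior hit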;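 note: calcium entry triggered by an EC20 dose of DAMGO at the co-expressed mu-opioid receptor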).
Assay [8] shares this target. The assay can be described thus: mouse TRPC4 channel inhibitors, dose response, cell-based, HEK293 TRPC4/mu-opioid, Fluo-4 calcium (AID 434942;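 active = primary screen inhibitor hit that blocks the TRPC4 channel at some tested dose, yielding a dose curve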).
The target of assay [9] is Short transient receptor potential channel 6 (Mus musculus) (UniProt Q61143). As to the kind of experiment: inhibition of mouse TRPC6 channel, confirmation, selectivity assay for TRPC4 inhibitor project, cell-based, HEK293, membrane potential dye, duplicate (AID 434948;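 active = active in primary screen and both duplicates, each dropping signal beyond three positive-control SD with fluorescence still positive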). The note with it: HEK293 TRPC6, membrane potential dye fluorescence, at 10 µM, stimulated with maximal-effect acetylcholine; stronger effect = higher value.

The target is the same in assay [10]. The assay can be described thus: activation of mouse TRPC6 channel, confirmation, selectivity assay for TRPC4 activator project, cell-based, HEK293, membrane potential dye, duplicate (AID 434950;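 active = membrane potential signal rise above negative control mean plus 3 SD in both duplicates, also active in the earlier TRPC4 screen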;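 for activation: 0% = buffer only wells and 100% = acetylcholine maximal-effect wells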). Conditions: HEK293 TRPC6, membrane potential fluorescence, at 10 µM; stronger effect = higher value.
Assay [11] has the same target. The assay can be described thus: TRPC6 potentiation by TRPC4 potentiator hits, confirmation, selectivity assay for TRPC4 potentiator project, HEK293 cells, membrane potential dye, duplicate (AID 434952;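 active = compound raising the membrane signal above positive-control mean plus 3 SD in both repeats, and a primary screen hit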). The note with it: HEK293 TRPC6, membrane potential dye fluorescence, at 10 µM, maximal acetylcholine added after compound; stronger effect = higher value.
The target of assay [12] is Short transient receptor potential channel 4 (Mus musculus) (UniProt Q9QUQ5). As to the kind of experiment: calcium flux activators in TRPC4/5HT1a cells, counter-screen for TRPC4 activator project, cell-based, second counter screen, HEK293 TRPC4/5HT1a, Fluo-4 (AID 434977;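 active = calcium signal rise above buffer-control mean plus 5 SD in both duplicates, and also a hit in the primary screen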;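 for activation: plate controls were assay buffer for no effect and maximal serotonin response for full effect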). The note with it: Fluo-4 calcium flux, at 10 µM; stronger effect = higher value.
Assay [13] in a line: calcium flux inhibitors in TRPC4/5HT1a cells, confirmation, counter-screen for TRPC4 inhibitor project, cell-based, second counter screen, HEK293 TRPC4/5HT1a, Fluo-4 (AID 434978;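 active = primary screen active whose calcium signal fell more than 3 SD beyond the full-serotonin control mean in both duplicate plates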;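 note: serotonin given first at submaximal then at maximal dose after compound preincubation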). The note with it: Fluo-4 calcium flux, at 10 µM, serotonin added to trigger calcium flux; stronger effect = higher value.
Assay [14] has as its system TRPC4 (mouse), co-expressed with 5HT1a in HEK293. The assay can be described thus: calcium flux potentiators in TRPC4/5HT1a cells, confirmation, counter-screen for TRPC4 potentiator project, cell-based, second counter screen, HEK293 TRPC4/5HT1a, Fluo-4 (AID 434979;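 active = signal rise over 3 SD above mean of control wells given weak agonist, in both repeats and first screen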). The note with it: Fluo-4 calcium flux, at 10 µM, serotonin added at its EC20 dose; stronger effect = higher value.
The nature of assay [15]: calcium flux activation in mu-opioid HEK293 cells, confirmation, counter-screen for TRPC4 activator project, cell-based, HEK293 mu-opioid receptor line (AID 449723;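 active = hit in primary screen, with calcium signal over 5 SD above buffer well mean in both duplicates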;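 note: counter screen cells carry the mu-opioid receptor alone and lack TRPC4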). The note with it: Fluo-4 calcium fluorescence, at 10 µM; stronger effect = higher value.
Assay [16] can be described thus: calcium flux enhancement in mu-opioid HEK293 cells, confirmation, counter-screen for TRPC4 allosteric potentiator project, cell-based, HEK293 mu-opioid receptor line (AID 449724;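 active = calcium signal rise more than 3 SD above the low-dose agonist control mean, in both duplicate plates and the primary screen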;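 note: HEK293 cells carrying mu-opioid receptor only with no TRPC4 channel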). Conditions: Fluo-4 calcium flux, at 10 µM, compound added before EC20 DAMGO stimulus; stronger effect = higher value.
Assay [17] is described as follows: thallium flux activation in parental CHO cells, counter-screen for KCNQ1 potentiator project (AID 493006;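 active = duplicate-averaged activation above buffer control mean plus 5 SD of those controls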;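 for activation: fluorescence ratio of max minus min over baseline after K+ and Tl+ depolarization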). The note with it: parental CHO-K1 cells, FluxOR thallium flux, at 10 µM; stronger effect = higher value. On the technique in general: A counterscreen serves to expose hits that act by an unwanted route or on another target.
For assay [18], the target named is Potassium voltage-gated channel subfamily KQT member 1 (Homo sapiens) (UniProt P51787). As to the kind of experiment: KCNQ1 potassium channel potentiators, confirmation, FluxOR thallium flux, CHO cells, duplicates (AID 493007;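 active = potentiation averaged over duplicate wells exceeding buffer-only control mean by more than 3 SD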;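 for outcome: cells depolarized by a potassium plus thallium sulfate stimulus after compound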;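 for potentiation: 0% = buffer-only wells and 100% = R-L3 activator control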). Conditions: KCNQ1 cell line, FluxOR thallium flux fluorescence, at 10 µM; stronger effect = higher value, % of reference activator effect, buffer zero.

The target of assay [19] is Potassium voltage-gated channel subfamily KQT member 2 (Rattus norvegicus) (UniProt O88943). The assay can be described thus: rat KCNQ2 channel potentiation, selectivity assay for KCNQ1 potentiator project, KCNQ2-CHO-K1 cells (AID 493009;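 active = mean duplicate potentiation above the buffer control mean plus 5 SD of buffer wells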;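 note: assay conditions were tuned for KCNQ1 rather than KCNQ2 modulators; signal is max minus min fluorescence divided by baseline after thallium stimulus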). Conditions: FluxOR thallium flux fluorescence, at 10 µM; stronger effect = higher value, scaled: buffer 0, activator control 100.
Assay [20] has as its target Potassium voltage-gated channel subfamily KQT member 1 (Homo sapiens) (UniProt P51787). As to the kind of experiment: KCNQ1 channel current potentiators, confirmation, orthogonal assay for KCNQ1 potentiator project, IonWorks patch clamp, KCNQ1-CHO cells (AID 493184;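 active = current rise at least 3 SD above the untreated control mean in each of two repeat wells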;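 for current potentiation: percent change of the same well's current before compound addition so 0% = no change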). The note with it: automated patch clamp current, at 10 µM; stronger effect = higher value. Background: Patch clamp records ionic current or voltage across a cell membrane.

Short transient receptor potential channel 6 (Mus musculus), sequence (Q61143 whole entry, looked up): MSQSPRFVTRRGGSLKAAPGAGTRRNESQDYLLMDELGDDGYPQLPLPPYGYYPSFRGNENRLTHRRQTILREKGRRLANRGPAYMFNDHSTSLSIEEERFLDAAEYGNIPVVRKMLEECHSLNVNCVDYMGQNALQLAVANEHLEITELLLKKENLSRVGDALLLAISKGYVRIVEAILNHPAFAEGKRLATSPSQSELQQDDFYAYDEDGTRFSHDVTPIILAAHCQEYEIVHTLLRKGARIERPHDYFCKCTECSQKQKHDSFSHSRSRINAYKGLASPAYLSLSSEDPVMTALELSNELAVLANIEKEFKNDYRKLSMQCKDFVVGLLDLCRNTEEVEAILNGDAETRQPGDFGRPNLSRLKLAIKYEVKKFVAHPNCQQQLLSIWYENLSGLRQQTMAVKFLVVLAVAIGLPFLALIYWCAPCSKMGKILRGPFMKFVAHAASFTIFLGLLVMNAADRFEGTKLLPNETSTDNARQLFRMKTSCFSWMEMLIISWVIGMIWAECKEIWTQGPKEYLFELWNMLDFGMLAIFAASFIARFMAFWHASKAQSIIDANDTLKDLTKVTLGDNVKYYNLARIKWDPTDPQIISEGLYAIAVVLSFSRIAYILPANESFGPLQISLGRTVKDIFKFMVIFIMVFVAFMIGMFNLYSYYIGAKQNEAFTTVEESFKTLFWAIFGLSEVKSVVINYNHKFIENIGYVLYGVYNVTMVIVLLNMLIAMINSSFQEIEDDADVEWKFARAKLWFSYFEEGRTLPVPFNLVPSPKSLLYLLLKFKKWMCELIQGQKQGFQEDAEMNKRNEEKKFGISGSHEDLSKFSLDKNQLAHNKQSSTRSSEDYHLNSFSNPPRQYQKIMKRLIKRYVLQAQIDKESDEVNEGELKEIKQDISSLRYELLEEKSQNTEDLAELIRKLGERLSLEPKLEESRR
Potassium voltage-gated channel subfamily KQT member 1 (Homo sapiens), sequence (P51787 whole entry, looked up): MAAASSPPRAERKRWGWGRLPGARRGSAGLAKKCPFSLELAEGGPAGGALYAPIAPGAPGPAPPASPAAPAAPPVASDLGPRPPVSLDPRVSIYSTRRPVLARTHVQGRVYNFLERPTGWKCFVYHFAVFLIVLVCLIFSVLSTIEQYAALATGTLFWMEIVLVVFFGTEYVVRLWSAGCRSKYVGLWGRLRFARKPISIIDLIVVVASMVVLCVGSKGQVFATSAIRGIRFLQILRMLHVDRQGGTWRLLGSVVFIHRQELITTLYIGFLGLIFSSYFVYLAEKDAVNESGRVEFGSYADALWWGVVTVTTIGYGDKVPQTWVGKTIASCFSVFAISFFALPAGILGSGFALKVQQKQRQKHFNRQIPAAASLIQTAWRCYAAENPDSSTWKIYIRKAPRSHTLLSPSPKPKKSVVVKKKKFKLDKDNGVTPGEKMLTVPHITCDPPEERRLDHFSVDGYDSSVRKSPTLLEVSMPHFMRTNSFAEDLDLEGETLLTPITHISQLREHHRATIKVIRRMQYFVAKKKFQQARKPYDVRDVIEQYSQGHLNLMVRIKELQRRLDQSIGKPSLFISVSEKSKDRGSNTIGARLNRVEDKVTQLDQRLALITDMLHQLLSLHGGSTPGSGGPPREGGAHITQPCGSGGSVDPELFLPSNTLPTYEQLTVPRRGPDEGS
Potassium voltage-gated channel subfamily KQT member 2 (Rattus norvegicus), sequence (O88943 whole entry, looked up): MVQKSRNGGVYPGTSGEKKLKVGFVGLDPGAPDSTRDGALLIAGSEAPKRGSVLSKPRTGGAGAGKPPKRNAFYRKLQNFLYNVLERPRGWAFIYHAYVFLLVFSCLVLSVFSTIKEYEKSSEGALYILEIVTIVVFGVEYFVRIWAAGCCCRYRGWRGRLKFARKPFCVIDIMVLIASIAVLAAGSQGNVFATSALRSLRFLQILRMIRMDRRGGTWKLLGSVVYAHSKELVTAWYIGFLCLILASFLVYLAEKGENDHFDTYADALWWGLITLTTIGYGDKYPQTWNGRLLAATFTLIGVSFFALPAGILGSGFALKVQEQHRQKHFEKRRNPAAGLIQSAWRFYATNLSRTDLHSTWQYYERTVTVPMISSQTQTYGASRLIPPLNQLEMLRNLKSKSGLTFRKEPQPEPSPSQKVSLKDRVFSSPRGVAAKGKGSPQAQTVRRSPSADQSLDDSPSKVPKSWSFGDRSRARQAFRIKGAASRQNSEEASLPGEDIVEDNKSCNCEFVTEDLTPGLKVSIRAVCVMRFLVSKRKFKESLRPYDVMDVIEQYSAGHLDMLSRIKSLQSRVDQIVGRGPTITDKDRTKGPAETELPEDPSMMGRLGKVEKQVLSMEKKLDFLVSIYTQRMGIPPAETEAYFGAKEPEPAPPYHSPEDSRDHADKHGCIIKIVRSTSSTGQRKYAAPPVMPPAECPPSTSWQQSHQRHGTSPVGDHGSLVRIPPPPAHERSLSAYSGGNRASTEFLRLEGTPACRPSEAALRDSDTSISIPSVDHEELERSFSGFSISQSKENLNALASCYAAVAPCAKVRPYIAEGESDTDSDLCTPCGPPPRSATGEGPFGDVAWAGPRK
Short transient receptor potential channel 4 (Mus musculus), sequence (Q9QUQ5 whole entry, looked up): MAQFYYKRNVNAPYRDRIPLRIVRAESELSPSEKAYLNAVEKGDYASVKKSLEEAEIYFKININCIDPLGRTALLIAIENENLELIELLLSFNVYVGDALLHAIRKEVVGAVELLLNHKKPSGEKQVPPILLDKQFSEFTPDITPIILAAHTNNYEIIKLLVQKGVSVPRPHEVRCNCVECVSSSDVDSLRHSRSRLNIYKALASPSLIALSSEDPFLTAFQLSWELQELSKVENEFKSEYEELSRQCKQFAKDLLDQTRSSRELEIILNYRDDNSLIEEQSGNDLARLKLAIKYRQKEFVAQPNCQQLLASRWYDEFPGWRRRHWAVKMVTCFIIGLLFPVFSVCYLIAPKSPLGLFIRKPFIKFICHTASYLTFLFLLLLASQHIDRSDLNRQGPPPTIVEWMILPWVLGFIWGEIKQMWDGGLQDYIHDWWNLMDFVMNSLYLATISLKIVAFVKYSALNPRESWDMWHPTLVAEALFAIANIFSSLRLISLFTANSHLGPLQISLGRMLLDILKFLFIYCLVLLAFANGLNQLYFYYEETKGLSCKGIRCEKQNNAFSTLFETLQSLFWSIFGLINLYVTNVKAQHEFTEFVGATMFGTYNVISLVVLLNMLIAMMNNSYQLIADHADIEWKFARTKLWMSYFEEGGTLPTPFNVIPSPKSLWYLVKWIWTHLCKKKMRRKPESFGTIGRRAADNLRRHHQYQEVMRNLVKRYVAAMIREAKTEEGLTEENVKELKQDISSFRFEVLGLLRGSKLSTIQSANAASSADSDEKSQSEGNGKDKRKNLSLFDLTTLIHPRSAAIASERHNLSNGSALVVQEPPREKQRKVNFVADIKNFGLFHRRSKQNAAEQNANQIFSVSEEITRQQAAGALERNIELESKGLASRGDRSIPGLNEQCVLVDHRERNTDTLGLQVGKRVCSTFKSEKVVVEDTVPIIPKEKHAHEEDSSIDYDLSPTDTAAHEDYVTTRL

`CN(C)CCCN(C(=O)c1ccc(C(=O)c2ccccc2)cc1)c1nc2ccc(F)cc2s1`: the activation in assay [1] was 83% (active). The outcome in [2], in assay [3], in assay [4], in assay [5], in [6] and in [7] was inactive. The result in assay [8], in assay [9], in assay [10], in assay [11], in assay [12] and in assay [13] was inactive. The outcome in [14], in assay [15] and in assay [16] was inactive.

Regarding `CCOC(=O)C1(CC2CCCCO2)CCN(Cc2c(C)cc(C)cc2-n2cccn2)CC1` (stereo not drawn), the results for the activation in assay [1], in assay [2] and in assay [10] were 75% (active), 103% (active) and 62.5% (active), respectively. For the same compound, the result in [3], in assay [4], in assay [5], in [6], in [7] and in assay [8] was inactive. For the same compound, the result in assay [9], in assay [11], in assay [12], in assay [13], in [14] and in [15] was inactive. Moreover, the result in assay [16] was inactive.

Regarding `CN(C)C(CNC(=O)Cc1cccc(C(F)(F)F)c1)c1ccco1` (stereo not drawn), the activation in [1] was 83% (active); in [10], 29% (active). Further, the outcome in [2], in assay [3], in [4], in assay [5], in assay [6] and in [7] was inactive. For the same compound, the result in assay [8], in assay [9], in assay [11], in assay [12], in assay [13] and in assay [14] was inactive. Also, the result in assay [15] and in assay [16] was inactive.

For the compound `CCCOc1ccc(C(=O)NNC(=S)NC(=O)c2ccccc2)cc1`, the activation in assay [1] was 152% (active); in [12], 122% (active); in assay [15], 39.5% (active); in [17], 180% (active). Also, the result in assay [2], in assay [3], in assay [4], in assay [5], in assay [6] and in [7] was inactive. For the same compound, the outcome in [8], in assay [9], in assay [10], in assay [11], in assay [13] and in assay [14] was inactive. Moreover, the result in assay [16] and in [20] was inactive. For the same compound, the potentiation in assay [18] is 168% (active); in [19], 318% (active).

As for `Cc1cccc(C(=O)NC(=S)NNC(=O)c2cccs2)c1`, the activation in assay [1] was 226% (active); in [10], 34.5% (active); in assay [12], 125% (active); in [15] it was 67.1% (active); in [17], 142% (active). Further, the outcome in assay [2], in assay [3], in assay [4], in assay [5], in [6] and in assay [7] was inactive. For the same compound, the outcome in [8], in assay [9], in assay [11], in [13], in [14] and in assay [16] was inactive. The potentiation in assay [18] is 75% (active); in assay [19], 210% (active). For the same compound, in assay [20], the current potentiation is 22.2% (active).

With `CCOc1ccccc1OCC(=O)Nc1cc(S(=O)(=O)N2CCCCC2)ccc1N1CCN(CC)CC1`, the activation in assay [1] is 195% (active); in [12], 45% (active). Further, the result in assay [2], in assay [3], in assay [4], in assay [5], in [6] and in assay [7] was inactive. In addition, the outcome in assay [8], in [9], in assay [10], in assay [11], in assay [13] and in assay [14] was inactive. The outcome in assay [15], in assay [16], in [17], in assay [18], in assay [19] and in [20] was inactive.
